Assay in all cases: NCI-60 one-dose screen, 48 h (100 = growth as untreated, 0 = no growth, -100 = all killed)
Conditions in all cases: 10 µM unless noted

For test [1], the system named is K-562 leukemia.
For test [2], the system named is MALME-3M melanoma.
Test [3] has as its system MDA-MB-231 breast.
Test [4] has as its system RXF 393 renal.
Test [5] deals with SF-268 CNS.
Test [6] has as its system SF-295 CNS.
In test [7] the test system is SF-539 CNS.
The subject of test [8] is UACC-257 melanoma.
The test system of test [9] is M14 melanoma.
The subject of test [10] is HCT-15 colon.
Test [11] has as its system HT29 colon.
Test [12] deals with SNB-75 CNS.
Test [13] concerns SNB-19 CNS.
In test [14] the test system is U251 CNS.
Test [15] deals with PC-3 prostate.
Test [16] deals with SK-MEL-5 melanoma.
Test [17] concerns UACC-62 melanoma.
Test [18] concerns LOX IMVI melanoma.
For test [19], the system named is SK-MEL-28 melanoma.
For test [20], the system named is DU-145 prostate.

The structures appear in SMILES notation. This is part of a sample that, as a whole, favours compounds with a hit. Of some 83,000 tested, about 20% had one in any assay.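 Note: values are percent growth. 100 is the growth of untreated cells, values between 100 and 0 indicate rising inhibition; between -100 and 0 indicates cell death.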 A number with no mark means an inactive call. Activity calls are given as the source filed them. The calls were made as follows: active = growth percent below 10; inactive = the rest.

As to `CCOc1cc(N)ccc1C(=O)NCCCN(CC)CC`, the growth was 80.3% in [1]; 96.3% in [2]; 93.2% in test [3]; 90.7% in test [4]; 103% in test [5]; 103% in test [6]. Also, the growth is 100% in test [7]; 102% in test [8]; 96.1% in [9]; 106% in test [10]; 102% in test [11]; 85% in test [12]. For the same compound, the growth was 102% in [13]; 104% in [14]; 101% in test [15]; 100% in test [16]; 95.5% in [17]; 100% in test [18]. Further, the growth in [19] is 97.5%.
Consider `N#Cc1c(N)nc2c(nnn2-c2cccc(C(F)(F)F)c2)c1N`, for which the growth in test [20] is 99%; in [2] it was 121%; in test [3], 78.3%; in test [4], 92.7%; in [5], 91.9%; in [6], 95.6%. Moreover, the growth in [7] is 96.9%; in test [8], 103%; in test [10], 86.3%; in [11], 86%; in test [12], 82.6%; in test [13], 93.1%. Moreover, the growth was 85.2% in test [14]; 86.8% in [15]; 87.9% in [16]; 88.5% in test [17]; 94.7% in test [18]; 111% in test [19].
For `O=C(Nc1ccccc1)c1sc(-c2cccc(C(F)(F)F)c2)cc1O`, the growth in test [20] is 82.4%; in test [2] it was 81.4%; in test [3], 91.9%; in [4], 102%; in [5], 82.8%; in [6] it was 82.9%. In addition, the growth in test [7] is 42.2%; in test [8], 46.9%; in test [10], 69.5%; in [11] it was 93.7%; in test [12], 78.5%; in [13], 69.6%. The growth was 51.6% in [14]; 81% in test [15]; 18.4% in test [16]; 86.4% in test [18]; 53% in [19].
With `CN(C)CCC(O)(Cc1ccccc1)c1ccccc1` (stereo not drawn), the growth in test [1] is 103%; in test [2], 114%; in test [3] it was 108%; in test [4], 117%; in test [6], 103%; in test [7], 103%. In addition, the growth in test [8] is 111%; in test [10], 108%; in [11] it was 103%; in [12], 102%; in test [13], 112%; in [15], 92.9%. In addition, the growth in [16] is 108%; in test [17] it was 117%; in [18], 99.2%; in test [19], 112%.
Consider `Cn1ccc(Cc2cnc(N)s2)n1`, for which the growth in test [20] was 110%; in [2] it was 100%; in [3] it was 104%; in [4], 107%; in test [5], 100%; in [6], 107%. The growth in [7] is 99.5%; in test [8], 81.7%; in test [10], 104%; in test [11], 97.5%; in [12], 93.3%; in test [13], 98.9%. Besides, the growth is 97.5% in [14]; 98.8% in test [15]; 101% in test [16]; 100% in test [17]; 106% in test [19].
Regarding `CCCCCCNc1cc(C)nc2ccc(OC)cc12`, the growth in test [1] was 21%; in [2] it was 52.3%; in [3] it was 69.6%; in [4] it was 61.2%; in test [5], 93.2%; in [6] it was 44.4%. Also, the growth is 68.4% in test [7]; 69.4% in test [8]; 59.1% in test [9]; 60.9% in test [10]; 19.6% in test [11]; 89.2% in test [12]. Further, the growth in test [13] is 77.1%; in [14] it was 55.1%; in [15], 65.9%; in test [16], 35%; in test [17], 64.1%; in test [18], 61.4%. Also, the growth in [19] is 67.9%.
For `CN(CCC(=O)/C(=C\c1ccccc1)c1ccc(Cl)cc1)Cc1ccccc1`, the growth was 22.7% in test [1]; 18% in test [2]; 13% in test [3]; -29.3% (active) in test [4]; 5.31% (active) in [5]; 25.7% in [6]. Moreover, the growth in [7] was -8.26% (active); in [8], 53.5%; in [9], 37.9%; in test [10] it was 2.09% (active); in [11], 9.63% (active); in test [12], 60.3%. Moreover, the growth in test [13] is 23%; in test [14], -10.3% (active); in test [15], 45%; in test [16], 58.7%; in test [17], -36.6% (active); in test [18], -58.3% (active). For the same compound, the growth in test [19] was 9.17% (active).
Take `CCN(CC)CCCNC(=O)c1ccc(N)cc1`: the growth in [1] was 35.8%; in [2], 94.3%; in [3], 104%; in [4], 110%; in [5], 102%; in test [6] it was 99.3%. The growth is 106% in test [7]; 92.9% in [8]; 98.7% in test [9]; 101% in test [10]; 100% in test [11]; 95.5% in [12]. Moreover, the growth was 102% in test [13]; 101% in [14]; 101% in [15]; 97.7% in test [16]; 105% in [17]; 103% in test [18]. Also, the growth in test [19] is 96.8%.
For the compound `CCCCCCCCN(CCCCCCCC)C(=N)c1ccnc2ccccc12`, the growth in [1] is -52.7% (active); in [2], -78.5% (active); in test [3], -77.2% (active); in test [4], -87.8% (active); in test [5] it was -71.8% (active); in [6] it was -84.4% (active). Besides, the growth in test [7] was -87.6% (active); in test [8] it was -68.9% (active); in test [9] it was -84.6% (active); in test [10], -88.2% (active); in test [11] it was -87.1% (active); in test [12], -95.7% (active). The growth is -70.8% (active) in [13]; -95.6% (active) in test [14]; -88.7% (active) in [15]; -96.6% (active) in test [16]; -74.5% (active) in test [17]; -100% (active) in test [18]. The growth in test [19] was -86% (active).
